Results filed as inconclusive are left out. A call without a number means that no potency is given here. The source made the active and inactive calls. Unless noted, the call rests on the fitted dose curve; in most records, active means well fitted curve in the direction sought with a large enough effect in the repeat runs; inconclusive means weak or mixed curves; inactive means no such curve, though single readings can be large; an effect the other way counts as inactive or inconclusive.
Legend:
[1] = qHTS assay to identify small molecule agonists of the peroxisome proliferator-activated receptor delta (PPARd) signaling pathway - cell viability counter screen (AID 743211); further: nearly all actives have a fitted effect of over 55% in size
In short: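 Viability of GeneBLAzer PPARd UAS-bla HEK293H cells was assessed after 17 h compound incubation at 37C, using CellTiter-Glo reagent added after the reporter read and luminescence recorded 30 min later.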

[2] = qHTS assay to identify small molecule agonists of the farnesoid-X-receptor (FXR) signaling pathway - cell viability counter screen (AID 743218); further: nearly all actives have a fitted effect of over 45% in size
In short: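 Parallel cytotoxicity test: compound-treated (16 h, 37 C) HEK 293T FXR-bla reporter cells were lysed with CellTiter-Glo and luminescence recorded.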

[3] = qHTS assay to identify small molecule antagonists of the farnesoid-X-receptor (FXR) signaling pathway - cell viability counter screen (AID 743221; active means well fitted cell-killing curve with a large enough effect in the repeat runs, not every such curve was filed as active; further: nearly all actives have a fitted effect of over 50% in size)
In short: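 Quantitative HTS of the Tox21 10K library run in parallel with the beta-lactamase reporter read. HEK 293T cells carrying a UAS-driven bla reporter got compound and 50 uM CDCA (final) for 16 h; ATP-based luminescence followed.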

[4] = biological target: Vitamin D3 receptor (Homo sapiens) (UniProt P11473); experiment: qHTS assay to identify small molecule agonists of the vitamin D receptor (VDR) signaling pathway (AID 743222; calls by dose curve)
In short: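 In VDR-bla cells, compound-induced beta-lactamase expression is quantified by FRET substrate fluorescence. Treatment lasts 16 h at 37C; substrate develops 2 h at room temperature.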

[5] = biological target: Bile acid receptor (Homo sapiens) (UniProt Q96RI1); experiment: qHTS assay to identify small molecule antagonists of the farnesoid-X-receptor (FXR) signaling pathway (AID 743217; active means well fitted inhibition curve with a large enough effect in the signal ratio in the repeat runs, not every such curve was filed as active; the % refers to the signal ratio)
In short: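 GeneBLAzer FXR-UAS-bla HEK 293T, CDCA-stimulated (50 uM final). Compound treatment 16 h, 37 °C. Detection: beta-lactamase cleavage of B/G FRET substrate, fluorescence.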

[6] = biological target: Bile acid receptor (Homo sapiens) (UniProt Q96RI1); experiment: qHTS assay to identify small molecule agonists of the farnesoid-X-receptor (FXR) signaling pathway (AID 743220; active means well fitted activation curve with a large enough effect in the signal ratio in the repeat runs, not every such curve was filed as active; the % refers to the signal ratio; further: potency means the concentration at half of the fitted maximal effect)
In short: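 Beta-lactamase reporter under UAS control in GeneBLAzer FXR HEK 293T cells (5000/well) measured with LiveBLAzer FRET substrate after 2 h at room temperature. Compound exposure lasted 16 h at 37C.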

[7] = biological target: Vitamin D3 receptor (Homo sapiens) (UniProt P11473); experiment: qHTS assay to identify small molecule antagonists of the vitamin D receptor (VDR) signaling pathway (AID 743223; active means well fitted inhibition curve with a large enough effect in the signal ratio in the repeat runs, not every such curve was filed as active; the % refers to the signal ratio)
In short: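 Fluorescence from LiveBLAzer B/G FRET substrate, read after 2 h at room temperature, reflects beta-lactamase reporter activity in VDR-bla cells treated 16 h at 37C with compounds and agonist 1alpha,25-dihydroxyvitamin D3 (3 nM final).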

[8] = qHTS assay to identify small molecule antagonists of the peroxisome proliferator-activated receptor delta (PPARd) signaling pathway - cell viability counter screen (AID 743213); further: nearly all actives have a fitted effect of over 50% in size
In short: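 Cytotoxicity counter screen: CellTiter-Glo luminescence read 30 min after addition, in the same wells as the reporter assay. There, PPARd UAS-bla HEK293H cells (3000/well) were treated 17 h at 37 C with compound and 300 nM L165041.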

[9] = biological target: Peroxisome proliferator-activated receptor delta (Homo sapiens) (UniProt Q03181); experiment: qHTS assay to identify small molecule agonists of the peroxisome proliferator-activated receptor delta (PPARd) signaling pathway (AID 743212; calls by dose curve)
In short: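 A PPARd-bla HEK293H line with beta-lactamase under an Upstream Activator Sequence is treated with compounds at 37 C. Substrate loading for 2 h at room temperature precedes the fluorescence measurement.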

[10] = biological target: Peroxisome proliferator-activated receptor delta (Homo sapiens) (UniProt Q03181); experiment: qHTS assay to identify small molecule antagonists of the peroxisome proliferator-activated receptor delta (PPARd) signaling pathway (AID 743215; active means well fitted inhibition curve with a large enough effect in the signal ratio in the repeat runs, not every such curve was filed as active; the % refers to the signal ratio;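 further: cells stimulated with agonist L165041 at 300 nM final during compound exposure; series mostly up to about 62 µM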)
In short: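 HEK293H UAS-bla, PPARd; agonist L165041 300 nM final with cpd in DMSO; 37 C 17 h; FRET substrate, RT 2 h; fluorescence intensity.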

Chain of Bile acid receptor (Homo sapiens) (Q96RI1 whole entry, looked up): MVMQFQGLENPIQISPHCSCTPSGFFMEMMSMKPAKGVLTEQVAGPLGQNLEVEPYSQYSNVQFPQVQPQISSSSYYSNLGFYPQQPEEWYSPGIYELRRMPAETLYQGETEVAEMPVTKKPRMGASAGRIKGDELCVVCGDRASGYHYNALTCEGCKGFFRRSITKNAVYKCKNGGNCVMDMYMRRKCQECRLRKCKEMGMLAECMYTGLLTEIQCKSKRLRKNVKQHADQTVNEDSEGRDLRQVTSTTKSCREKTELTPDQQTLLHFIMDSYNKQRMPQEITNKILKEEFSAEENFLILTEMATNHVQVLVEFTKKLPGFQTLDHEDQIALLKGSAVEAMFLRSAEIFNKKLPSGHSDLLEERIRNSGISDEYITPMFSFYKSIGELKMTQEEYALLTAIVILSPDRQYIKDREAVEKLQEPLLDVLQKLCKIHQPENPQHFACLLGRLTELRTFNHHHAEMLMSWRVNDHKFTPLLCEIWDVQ
Chain of Peroxisome proliferator-activated receptor delta (Homo sapiens) (Q03181 whole entry, looked up): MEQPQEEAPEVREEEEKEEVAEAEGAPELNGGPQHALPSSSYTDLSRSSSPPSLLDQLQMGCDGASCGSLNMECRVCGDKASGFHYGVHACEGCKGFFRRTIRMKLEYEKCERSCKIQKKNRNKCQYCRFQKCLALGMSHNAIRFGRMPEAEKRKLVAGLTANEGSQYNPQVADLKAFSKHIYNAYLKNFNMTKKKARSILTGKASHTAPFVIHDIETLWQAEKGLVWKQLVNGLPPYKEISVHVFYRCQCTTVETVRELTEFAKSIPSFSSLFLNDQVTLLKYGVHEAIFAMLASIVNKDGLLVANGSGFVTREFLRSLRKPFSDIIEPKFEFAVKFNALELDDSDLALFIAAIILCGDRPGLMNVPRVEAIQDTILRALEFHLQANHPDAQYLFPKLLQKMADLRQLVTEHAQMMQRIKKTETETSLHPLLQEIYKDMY
Chain of Vitamin D3 receptor (Homo sapiens) (P11473 whole entry, looked up): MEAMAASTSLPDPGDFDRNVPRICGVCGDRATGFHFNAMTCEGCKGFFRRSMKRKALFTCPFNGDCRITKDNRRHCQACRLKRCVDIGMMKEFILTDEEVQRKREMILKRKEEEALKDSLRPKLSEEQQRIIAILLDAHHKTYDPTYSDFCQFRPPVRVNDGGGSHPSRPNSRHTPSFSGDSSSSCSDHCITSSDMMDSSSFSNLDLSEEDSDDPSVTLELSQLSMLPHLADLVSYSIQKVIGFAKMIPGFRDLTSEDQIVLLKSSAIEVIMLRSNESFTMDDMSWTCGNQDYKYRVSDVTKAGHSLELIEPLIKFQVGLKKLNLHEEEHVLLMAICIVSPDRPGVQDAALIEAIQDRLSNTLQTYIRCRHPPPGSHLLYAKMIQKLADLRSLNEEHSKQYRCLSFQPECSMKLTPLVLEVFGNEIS

Compound	outcome [1]	Potency [2]	outcome [3]	outcome [4]	Potency [5]	Potency [6]	outcome [7]	outcome [8]	outcome [9]	outcome [10]
Cc1cc(Cl)c(C)cc1Cl	inactive	inactive	inactive	inactive						
Nc1ccc2cc(S(=O)(=O)O)cc(O)c2c1	inactive	inactive	inactive	inactive	inactive	inactive	inactive			
Brc1ccc(-c2ccccc2)cc1	inactive	inactive	inactive	inactive			inactive	inactive		
CC(CO)c1ccccc1 (stereo not given)	inactive	inactive	inactive					inactive		
Nc1nnc(-c2cccc(Cl)c2Cl)c(N)n1		inactive	inactive	inactive	inactive	inactive		inactive	inactive	inactive
CC(C)c1ccc2cc(C(C)C)ccc2c1	inactive	inactive	inactive	inactive				inactive		
Cc1cccc(C)c1NC(=O)c1ccccc1C(=O)O	inactive	inactive	inactive	inactive				inactive		
N#Cc1ccc(C(=O)O)cc1	inactive	inactive	inactive	inactive		inactive				
CC(=O)c1ccc2c(c1)Cc1ccccc1-2		inactive	inactive	inactive	inactive			inactive	inactive	inactive
O=C(O)c1cc(Cl)cc([N+](=O)[O-])c1Cl	inactive	inactive		inactive	inactive		inactive	inactive		
COC(=O)CCc1ccc(OCC(O)CNC(C)C)cc1 (stereo not given)	inactive	inactive	inactive	inactive			inactive	inactive		
On1nnc2ccccc21	inactive			inactive			inactive			
O=C(CCNNC(=O)c1ccncc1)NCc1ccccc1	inactive	inactive	inactive	inactive	inactive	inactive				
COc1ccc(OC)c(Cl)c1		inactive	inactive					inactive	inactive	inactive
O=S(=O)(O)c1cc(O)c2ccc(Nc3ccccc3)cc2c1	inactive	inactive	inactive	inactive			inactive	inactive		
Cc1cc(C(C)(C)C)c(O)c(C)c1CC1=NCCN1		inactive						inactive	inactive	
O=C(OCc1ccccc1)C(=O)OCc1ccccc1		inactive		inactive			inactive	inactive	inactive	inactive
O=C(OCC(COC(=O)c1cccnc1)(COC(=O)c1cccnc1)COC(=O)c1cccnc1)c1cccnc1		inactive	inactive				inactive	inactive	inactive	inactive
CCCOC(=O)C(C)O (stereo not given)		inactive	inactive		inactive	inactive	inactive		inactive	
Oc1cn2c(n1)Nc1ccc(Cl)c(Cl)c1C2		inactive	inactive	inactive			inactive	inactive	inactive	inactive
CC1(CO)CN(c2ccccc2)NC1=O (stereo not given)				inactive						inactive
CCN(CC)CC(=O)Nc1c(C)cccc1C		inactive	inactive		inactive	inactive		inactive		
CCCN1C[C@H](CSC)C[C@@H]2c3cccc4[nH]cc(c34)C[C@H]21			inactive	inactive			inactive		inactive	inactive
O=C(/N=N/C(=O)OCc1ccccc1)OCc1ccccc1		inactive	inactive	inactive				inactive	inactive	inactive
OCCC(F)(F)C(F)(F)C(F)(F)C(F)(F)C(F)(F)C(F)(F)C(F)(F)C(F)(F)F		inactive		inactive			inactive	inactive	inactive	
CC1(C)S[C@@H]2[C@H](N=CN3CCCCCC3)C(=O)N2[C@H]1C(=O)O		inactive	inactive	inactive			inactive		inactive	inactive
O=C1c2cccc3c2[C@H](CCC3)CN1[C@@H]1CN2CCC1CC2		inactive	inactive	inactive			inactive	inactive	inactive	inactive

Compound	outcome [1]	Potency [2]	outcome [3]	outcome [4]	Potency [5]	Potency [6]	outcome [7]	outcome [8]	outcome [9]	outcome [10]
CCCOC(OCCC)OCCC		inactive	inactive	inactive	inactive		inactive		inactive	inactive
O=C1c2ccccc2C(=O)N1CCl		inactive	inactive	inactive	inactive				inactive	inactive
OCCN(CCO)c1cccc(Cl)c1		inactive		inactive				inactive	inactive	
CC(=O)/C=C/C1C(C)=CCC(C)C1(C)C (stereo not given)		inactive	inactive	inactive			inactive		inactive	inactive
C[C@@H]1O[C@@H](O[C@@H]2[C@@H](O)[C@H](OCCc3ccc(O)c(O)c3)O[C@H](CO[C@@H]3O[C@H](CO)[C@@H](O)[C@H](O)[C@H]3O)[C@H]2OC(=O)/C=C/c2ccc(O)c(O)c2)[C@H](O)[C@H](O)[C@H]1O		inactive	inactive	inactive			inactive		inactive	inactive
O=C(OCC1(COC(=O)c2cccnc2)CCCC(COC(=O)c2cccnc2)(COC(=O)c2cccnc2)C1O)c1cccnc1		inactive		inactive				inactive	inactive	inactive
COC(=O)CCCCCCCC(=O)OC		inactive	inactive	inactive				inactive		
COc1ccc2c(c1)C(=O)N(CCc1ccc(S(=O)(=O)NC(=O)NC3CCCCC3)cc1)C(=O)C2(C)C		inactive	inactive			26.6 µM (active)	inactive		inactive	inactive
N[C@@H](CCC(=O)N[C@@H](CS)C(=O)NCC(=O)O)C(=O)O		inactive	inactive	inactive						
Cc1ccccc1N=O		inactive	inactive	inactive	inactive	inactive		inactive	inactive	
COCCc1ccc(OCC2CO2)cc1 (stereo not given)		inactive		inactive			inactive	inactive	inactive	inactive
O=C(OCC(O)CO)c1ccccc1Nc1ccnc2c(C(F)(F)F)cccc12 (stereo not given)		inactive		inactive		inactive	inactive	inactive		
COc1cc2c(cc1OC)[C@@H]1CC(=O)[C@@H](CC(C)C)CN1CC2		inactive	inactive	inactive			inactive		inactive	inactive
CC(C)(C)c1cc(CCC(=O)NN)cc(C(C)(C)C)c1O		inactive	inactive	inactive			inactive	inactive	inactive	
CN(C)C(=O)CNC(=O)Cc1ccccc1			inactive	inactive						
C=C(C)C(=O)OCc1ccccc1		inactive	inactive	inactive	inactive	inactive	inactive	inactive	inactive	
C[Si](C)(C)C		inactive	inactive	inactive					inactive	inactive
CCCCNc1ccc(C(=O)OCCN(C)C)cc1			inactive	inactive			inactive	inactive	inactive	inactive
Cc1ccc2c(c1)OCC(=O)CO2		inactive		inactive	inactive	inactive			inactive	inactive
Nc1ccc(S(=O)(=O)Nc2ccc(Cl)nn2)cc1		inactive		inactive	inactive	inactive	inactive		inactive	inactive
O=C(O)C(=O)Cc1ccccc1		inactive	inactive	inactive			inactive	inactive	inactive	inactive
C=C(C)C(=O)OCCOP(=O)(O)OCCOC(=O)C(=C)C		inactive	inactive	inactive	inactive				inactive	inactive
CC(=O)Nc1ccc(S(=O)(=O)Nc2ccc([N+](=O)[O-])cc2)cc1		inactive	inactive	inactive			inactive	inactive	inactive	
BrCc1cccc(Oc2ccccc2)c1		inactive	inactive	inactive				inactive		inactive
N[C@@H](COP(=O)(O)O)C(=O)O		inactive	inactive	inactive	inactive				inactive	inactive
O=C1O[C@@H]2[C@@H](O)[C@H](O)O[C@@H]2[C@H]1O		inactive	inactive	inactive	inactive	inactive	inactive	inactive		

Source: PubChem BioAssay (Tox21)
